According to PubChem BioAssay (Tox21):
Records with an inconclusive call do not appear. Activity calls are given as the source filed them. Unless noted, calls come from the whole dose curve; as a rule, active = well fitted curve in the direction sought with a large enough effect in the repeat runs; inconclusive = weak or mixed curves; inactive = no such curve, though single readings can be large; an effect the other way counts as inactive or inconclusive.

Key:
[1] = qHTS assay to identify aromatase inhibitors - cell viability counter screen (AID 743084);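 note: cells stimulated with testosterone during compound exposure; nearly all actives have a fitted effect of over 55% in size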
[2] = qHTS assay to identify small molecule that activate the aryl hydrocarbon receptor (AhR) signaling pathway - cell viability counter screen (AID 743086);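 note: HepG2 liver cells carrying the AhR DRE luciferase reporter; series mostly up to about 70 µM; nearly all actives have a fitted effect of over 45% in size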
In short: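 Cytotoxicity counter screen: CellTiter-Fluor signal (30 min, 37 C) in 4000 HepG2 cells/well carrying the DRE-luciferase reporter, following 24 h compound exposure at 37 C.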

[3] = biological target: Peroxisome proliferator-activated receptor gamma (Homo sapiens) (UniProt P37231); assay: qHTS assay to identify small molecule agonists of the peroxisome proliferator-activated receptor gamma (PPARg) signaling pathway (AID 743094; active = well fitted activation curve with a large enough effect in the signal ratio in the repeat runs, not every such curve was filed as active; the % refers to the signal ratio)
In short: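 Compounds dissolved in DMSO were added to PPARg UAS-bla HEK293H cells for 17 h at 37C, and reporter expression was quantified by fluorescence intensity after 1 h with LiveBLAzer B/G FRET substrate.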

[4] = biological target: Peroxisome proliferator-activated receptor gamma (Homo sapiens) (UniProt P37231); assay: qHTS assay to identify small molecule antagonists of the peroxisome proliferator-activated receptor gamma (PPARg) signaling pathway (AID 743191; calls by dose curve; note: series mostly up to about 63 µM; nearly all actives have a fitted effect of over 30% in size)
In short: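 Beta-lactamase reporter under UAS control in HEK293H PPARg-bla cells; compound treatment 17 h at 37C. Read-out: fluorescence intensity after 1 h room-temperature incubation with LiveBLAzer B/G FRET substrate.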

[5] = qHTS assay to identify small molecule antagonists of the peroxisome proliferator-activated receptor gamma (PPARg) signaling pathway - cell viability counter screen (AID 743194); note: nearly all actives have a fitted effect of over 55% in size
In short: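 Viability was measured as CellTiter-Glo luminescence in GeneBLAzer PPARg UAS-bla HEK293H cells. These cells had been exposed 17 h at 37 C to compounds together with rosiglitazone at 50 nM final, with the beta-lactamase readout taken in the same wells.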

[6] = qHTS assay for small molecule agonists of the antioxidant response element (ARE) signaling pathway (AID 743202; active = well fitted activation curve with a large enough effect in the signal ratio in the repeat runs, not every such curve was filed as active; the % refers to the signal ratio; note: potency is the fitted concentration of half-maximal effect)
In short: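 An ARE-responsive beta-lactamase gene stably integrated in HepG2 cells serves as reporter. After 5 h plating and 16 h compound incubation at 37 C, fluorescence of the B/G FRET substrate was measured.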

[7] = qHTS assay for small molecule agonists of the antioxidant response element (ARE) signaling pathway - cell viability counter screen (AID 743203; calls by dose curve; note: nearly all actives have a fitted effect of over 55% in size)
In short: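 Following 16 hrs of compound treatment at 37C, HepG2 cells with an ARE-controlled beta-lactamase gene were lysed with CellTiter-Glo. Luminescence was read after 30 min at room temperature.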

[8] = qHTS assay for small molecule activators of the heat shock response signaling pathway - cell viability counter screen (AID 743209); note: nearly all actives have a fitted effect of over 50% in size
In short: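 Readout: CellTiter-Glo luminescence, 30 min at room temperature. System: HSE-bla HeLa cells, 1500/well, plated overnight. Treatment: compounds in DMSO, 5 h at 37 C.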

[9] = qHTS assay to identify small molecule agonists of the peroxisome proliferator-activated receptor delta (PPARd) signaling pathway - cell viability counter screen (AID 743211); note: nearly all actives have a fitted effect of over 55% in size
In short: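 HEK293H PPARd-bla, 3000 cells/well; 5 h preincubation 37C/5% CO2; cpd in DMSO, 17 h 37C; B/G FRET substrate 2 h RT; CellTiter-Glo 30 min RT, luminescence.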

[10] = biological target: Peroxisome proliferator-activated receptor delta (Homo sapiens) (UniProt Q03181); assay: qHTS assay to identify small molecule agonists of the peroxisome proliferator-activated receptor delta (PPARd) signaling pathway (AID 743212; calls by dose curve)
In short: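 HEK293H UAS-bla reporter cells, human PPARd system; compounds delivered in DMSO after 5 h plating, then at 37 C. Beta-lactamase FRET read, 2 h RT substrate step.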

[11] = qHTS assay to identify small molecule antagonists of the peroxisome proliferator-activated receptor delta (PPARd) signaling pathway - cell viability counter screen (AID 743213); note: nearly all actives have a fitted effect of over 50% in size
In short: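 PPARd-bla HEK293H cells were treated with compounds plus agonist L165041 (300 nM final) for 17 h at 37 C. Viability was then read in the same wells by CellTiter-Glo luminescence after 30 min at room temperature.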

[12] = qHTS assay to identify small molecule agonists of the farnesoid-X-receptor (FXR) signaling pathway - cell viability counter screen (AID 743218); note: nearly all actives have a fitted effect of over 45% in size
In short: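 Parallel cytotoxicity test: compound-treated (16 h, 37 C) HEK 293T FXR-bla reporter cells were lysed with CellTiter-Glo and luminescence recorded.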

[13] = biological target: Bile acid receptor (Homo sapiens) (UniProt Q96RI1); assay: qHTS assay to identify small molecule agonists of the farnesoid-X-receptor (FXR) signaling pathway (AID 743220; active = well fitted activation curve with a large enough effect in the signal ratio in the repeat runs, not every such curve was filed as active; the % refers to the signal ratio)
In short: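 Beta-lactamase reporter under UAS control in GeneBLAzer FXR HEK 293T cells (5000/well) measured with LiveBLAzer FRET substrate after 2 h at room temperature. Compound exposure lasted 16 h at 37C.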

[14] = qHTS assay to identify small molecule antagonists of the farnesoid-X-receptor (FXR) signaling pathway - cell viability counter screen (AID 743221; active = well fitted cell-killing curve with a large enough effect in the repeat runs, not every such curve was filed as active; note: nearly all actives have a fitted effect of over 50% in size)
In short: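 Luminescence from CellTiter-Glo measures cytotoxicity in GeneBLAzer FXR-UAS-bla HEK 293T cells. Cells were exposed to compounds with 50 uM chenodeoxycholic acid (final) for 16 h at 37 C, in wells also used for the reporter readout.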

[15] = biological target: Vitamin D3 receptor (Homo sapiens) (UniProt P11473); assay: qHTS assay to identify small molecule agonists of the vitamin D receptor (VDR) signaling pathway (AID 743222; calls by dose curve)
In short: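 In VDR-bla cells, compound-induced beta-lactamase expression is quantified by FRET substrate fluorescence. Treatment lasts 16 h at 37C; substrate develops 2 h at room temperature.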

[16] = biological target: Vitamin D3 receptor (Homo sapiens) (UniProt P11473); assay: qHTS assay to identify small molecule antagonists of the vitamin D receptor (VDR) signaling pathway (AID 743223; active = well fitted inhibition curve with a large enough effect in the signal ratio in the repeat runs, not every such curve was filed as active; the % refers to the signal ratio)
In short: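 Antagonist mode uses 1alpha,25-dihydroxyvitamin D3 at 3 nM final as stimulus. VDR-bla cells receive compounds in DMSO, incubate 16 h at 37C, then a beta-lactamase FRET substrate for 2 h at room temperature before fluorescence measurement.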

[17] = qHTS assay for small molecule activators of the heat shock response signaling pathway (AID 743210; active = well fitted activation curve with a large enough effect in the signal ratio in the repeat runs, with a control signal flat, not every such curve was filed as active; the % refers to the signal ratio;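 note: HeLa cells with beta-lactamase reporter driven by heat shock elements; series mostly up to about 63 µM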)
In short: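 In HSE-bla HeLa cells, 5 h compound incubation (37 C) precedes addition of LiveBLAzer B/G substrate; after 2.5 h at room temperature, fluorescence intensity indicates reporter induction.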

[18] = biological target: Peroxisome proliferator-activated receptor delta (Homo sapiens) (UniProt Q03181); assay: qHTS assay to identify small molecule antagonists of the peroxisome proliferator-activated receptor delta (PPARd) signaling pathway (AID 743215; active = well fitted inhibition curve with a large enough effect in the signal ratio in the repeat runs, not every such curve was filed as active; the % refers to the signal ratio;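 note: cells stimulated with agonist L165041 at 300 nM final during compound exposure; series mostly up to about 62 µM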)
In short: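 HEK293H UAS-bla, PPARd; agonist L165041 300 nM final with cpd in DMSO; 37 C 17 h; FRET substrate, RT 2 h; fluorescence intensity.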

[19] = biological target: Aryl hydrocarbon receptor (Homo sapiens) (UniProt P35869); assay: qHTS assay to identify small molecule that activate the aryl hydrocarbon receptor (AhR) signaling pathway (AID 743085);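 note: HG2L7.5c1 human HepG2 liver cells with stably integrated DRE-driven firefly reporter; series mostly up to about 70 µM; nearly all actives have a fitted effect of over 15% in size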
In short: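 Cell line HG2L7.5c1 (human hepatoma, 20× DRE-luc). Plated, 5 h 37C, compound/DMSO added, 24 h 37C. CellTiter-Fluor 30 min 37C → fluorescence; then ONE-Glo 30 min RT → luminescence.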

[20] = biological target: Bile acid receptor (Homo sapiens) (UniProt Q96RI1); assay: qHTS assay to identify small molecule antagonists of the farnesoid-X-receptor (FXR) signaling pathway (AID 743217; active = well fitted inhibition curve with a large enough effect in the signal ratio in the repeat runs, not every such curve was filed as active; the % refers to the signal ratio)
In short: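 GeneBLAzer FXR-UAS-bla HEK 293T, CDCA-stimulated (50 uM final). Compound treatment 16 h, 37 °C. Detection: beta-lactamase cleavage of B/G FRET substrate, fluorescence.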

Measured: Potency

Chain of Bile acid receptor (Homo sapiens) (Q96RI1 whole entry, looked up): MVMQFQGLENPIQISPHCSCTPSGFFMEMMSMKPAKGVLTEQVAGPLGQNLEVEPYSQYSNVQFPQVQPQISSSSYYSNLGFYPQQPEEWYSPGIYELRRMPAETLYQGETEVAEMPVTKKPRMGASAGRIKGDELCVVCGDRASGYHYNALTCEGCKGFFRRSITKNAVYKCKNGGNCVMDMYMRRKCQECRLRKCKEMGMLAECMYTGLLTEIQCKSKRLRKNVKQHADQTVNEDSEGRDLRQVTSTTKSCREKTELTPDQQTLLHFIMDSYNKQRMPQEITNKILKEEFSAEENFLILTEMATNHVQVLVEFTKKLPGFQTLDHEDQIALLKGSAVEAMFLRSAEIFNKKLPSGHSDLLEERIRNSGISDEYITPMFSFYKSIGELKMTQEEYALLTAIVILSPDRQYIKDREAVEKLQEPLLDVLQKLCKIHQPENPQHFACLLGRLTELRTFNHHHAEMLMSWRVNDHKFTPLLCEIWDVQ
Chain of Peroxisome proliferator-activated receptor delta (Homo sapiens) (Q03181 whole entry, looked up): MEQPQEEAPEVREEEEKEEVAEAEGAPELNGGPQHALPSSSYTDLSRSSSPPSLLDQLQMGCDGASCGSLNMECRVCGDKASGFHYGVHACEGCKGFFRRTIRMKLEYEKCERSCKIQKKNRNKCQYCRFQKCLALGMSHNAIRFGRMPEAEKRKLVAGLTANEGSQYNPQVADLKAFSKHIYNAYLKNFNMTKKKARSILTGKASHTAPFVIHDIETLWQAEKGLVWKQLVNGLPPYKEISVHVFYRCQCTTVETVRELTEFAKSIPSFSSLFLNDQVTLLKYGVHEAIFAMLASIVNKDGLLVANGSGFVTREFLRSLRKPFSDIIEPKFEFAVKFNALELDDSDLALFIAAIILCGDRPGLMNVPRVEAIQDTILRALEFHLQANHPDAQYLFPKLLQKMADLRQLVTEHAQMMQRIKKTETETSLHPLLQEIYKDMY
Chain of Aryl hydrocarbon receptor (Homo sapiens) (P35869 whole entry, looked up): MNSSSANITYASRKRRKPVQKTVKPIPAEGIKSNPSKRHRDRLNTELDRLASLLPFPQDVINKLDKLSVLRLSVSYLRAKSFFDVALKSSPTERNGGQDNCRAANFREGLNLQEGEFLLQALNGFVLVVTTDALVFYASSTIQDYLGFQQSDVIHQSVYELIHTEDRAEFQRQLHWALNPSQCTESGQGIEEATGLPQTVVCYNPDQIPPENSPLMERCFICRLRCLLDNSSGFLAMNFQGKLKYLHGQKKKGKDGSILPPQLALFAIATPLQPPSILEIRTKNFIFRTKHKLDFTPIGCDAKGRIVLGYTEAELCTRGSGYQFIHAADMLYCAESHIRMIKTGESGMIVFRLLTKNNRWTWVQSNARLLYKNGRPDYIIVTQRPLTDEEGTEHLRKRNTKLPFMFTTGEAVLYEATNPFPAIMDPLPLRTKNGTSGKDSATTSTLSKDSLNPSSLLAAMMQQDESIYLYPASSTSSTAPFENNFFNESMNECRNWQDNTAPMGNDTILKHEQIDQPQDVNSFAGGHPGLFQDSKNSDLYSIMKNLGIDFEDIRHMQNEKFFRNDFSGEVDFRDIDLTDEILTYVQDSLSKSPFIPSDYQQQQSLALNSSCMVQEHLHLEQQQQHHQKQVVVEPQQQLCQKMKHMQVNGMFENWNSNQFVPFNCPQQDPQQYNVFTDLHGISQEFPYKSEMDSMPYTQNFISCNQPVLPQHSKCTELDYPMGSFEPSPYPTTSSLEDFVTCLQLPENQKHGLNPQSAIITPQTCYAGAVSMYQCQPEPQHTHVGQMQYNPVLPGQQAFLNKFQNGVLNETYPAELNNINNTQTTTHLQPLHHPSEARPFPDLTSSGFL
Chain of Vitamin D3 receptor (Homo sapiens) (P11473 whole entry, looked up): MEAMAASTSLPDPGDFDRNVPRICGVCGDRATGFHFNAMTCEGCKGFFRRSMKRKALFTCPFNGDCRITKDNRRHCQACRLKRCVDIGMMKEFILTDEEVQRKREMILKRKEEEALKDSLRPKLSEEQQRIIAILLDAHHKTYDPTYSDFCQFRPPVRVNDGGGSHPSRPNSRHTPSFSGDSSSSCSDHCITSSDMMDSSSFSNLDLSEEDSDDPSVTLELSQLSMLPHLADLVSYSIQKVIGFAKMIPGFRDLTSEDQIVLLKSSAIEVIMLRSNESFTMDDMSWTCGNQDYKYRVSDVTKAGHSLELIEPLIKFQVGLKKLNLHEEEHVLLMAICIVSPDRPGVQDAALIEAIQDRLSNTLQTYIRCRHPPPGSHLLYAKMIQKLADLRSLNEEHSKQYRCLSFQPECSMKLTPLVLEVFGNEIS
Chain of Peroxisome proliferator-activated receptor gamma (Homo sapiens) (P37231 whole entry, looked up): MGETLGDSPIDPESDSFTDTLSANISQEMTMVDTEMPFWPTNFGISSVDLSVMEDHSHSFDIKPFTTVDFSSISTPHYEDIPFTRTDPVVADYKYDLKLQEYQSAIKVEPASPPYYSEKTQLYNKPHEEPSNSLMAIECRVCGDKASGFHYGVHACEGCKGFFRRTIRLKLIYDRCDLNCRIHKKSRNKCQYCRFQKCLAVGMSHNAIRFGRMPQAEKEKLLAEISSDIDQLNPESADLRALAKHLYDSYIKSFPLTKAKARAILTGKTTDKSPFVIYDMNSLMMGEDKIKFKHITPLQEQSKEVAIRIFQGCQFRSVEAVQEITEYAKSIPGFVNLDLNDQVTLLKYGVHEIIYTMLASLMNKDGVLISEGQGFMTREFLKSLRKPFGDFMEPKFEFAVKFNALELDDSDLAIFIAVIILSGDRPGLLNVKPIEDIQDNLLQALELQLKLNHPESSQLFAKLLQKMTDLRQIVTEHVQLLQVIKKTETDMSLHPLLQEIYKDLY

O=C1NCCN1
not listed: [17] | [18] | [19] | [20]
inactive: all other assays above

OCCSc1ccccc1
not listed: [7] | [8] | [9] | [13] | [18] | [19] | [20]
inactive: all other assays above

CCCCCCCCCCCC[N+](C)(C)CCCS(=O)(=O)[O-]
not listed: [7] | [9] | [11] | [13] | [16] | [19] | [20]
inactive: all other assays above

Nc1ccc(S(=O)(=O)O)c(N)c1
not listed: [13] | [19] | [20]
inactive: all other assays above

CC(=O)Oc1ccc2c(c1)CC[C@@H]1[C@@H]2CC[C@]2(C)[C@@H](O)CC[C@@H]12
not listed: [2] | [4] | [6] | [8] | [15] | [18] | [20]
inactive: all other assays above

OC(CCCN1CCCCC1)(c1ccccc1)c1ccccc1
not listed: [12] | [13] | [19] | [20]
inactive: all other assays above

Cc1nccn1-c1ccc(Sc2cccc(C3(C(N)=O)CCOCC3)c2)cc1
inactive: [1] | [19] | [4] | [7] | [8] | [17] | [9] | [11] | [13]

CC1=NN(c2ccc(C(=O)O)cc2)C(=O)C1
not listed: [13] | [16] | [19] | [20]
inactive: all other assays above

CCCOCCOCCO
not listed: [11] | [13] | [14] | [15] | [16] | [19] | [20]
inactive: all other assays above

CC1=C(C=O)C(C)(C)CCC1
not listed: [6] | [12] | [16] | [18] | [19]
inactive: all other assays above

N#C[C@@H]1C[C@@H]2C[C@@H]2N1C(=O)[C@@H](N)C12CC3CC(CC(O)(C3)C1)C2
not listed: [2] | [4] | [6] | [10] | [11] | [14] | [16] | [18]
inactive: all other assays above

CCC(=O)OC/C=C/c1ccccc1
not listed: [6] | [7] | [8] | [19]
inactive: all other assays above

CC(C)CCCCCCOC(=O)CCCCC(=O)OCCCCCCC(C)C
not listed: [6] | [8] | [11] | [19] | [20]
inactive: all other assays above

CC(=O)[C@H]1CC[C@H]2[C@@H]3C=CC4=CC(=O)CC[C@@]4(C)[C@@H]3CC[C@]12C
inactive: [1] | [19] | [3] | [5] | [8] | [17] | [9] | [11] | [13]
active: [6] 13.3 µM

C=CC(=C)CCCC(C)(C)OC(C)=O
not listed: [8] | [11] | [13] | [15] | [16] | [19] | [20]
inactive: all other assays above

NC(=O)N(O)[C@@H]1C=C[C@H](Oc2cccc(Oc3ccc(F)cc3)c2)C1
not listed: [2] | [4] | [6] | [8] | [12] | [15] | [18]
inactive: all other assays above

Nc1nccs1
not listed: [2] | [4] | [7] | [13] | [14] | [17] | [20]
inactive: all other assays above

Cc1nc2ccccn2c(=O)c1CCN1CCC(C(=O)c2ccc(F)cc2)CC1
not listed: [6] | [12] | [15] | [18] | [19]
inactive: all other assays above
